A selection: hits, their analogues and other compounds. The true share with any hit is near 7.9%.
SW480 rereplic – induces DNA re-replication in SW480 colon adenocarcinoma cells; SW480 DNA re-replication, Hoechst DNA content imaging, 48 h; Potency, µM (top dose mostly 46.1 µM), most hits filed as activators; hit rate 1.8% among 340,000; AID 624297; note: nearly all actives have a fitted effect of over 55% in size
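Compounds, transferred as 23 nL by pin tool, were incubated with cells for 48 hr; DNA content per nucleus was then quantified by Hoechst staining and fluorescence plate imaging.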
HT1080-NT tox – kills 2HG-producing HT-1080-NT fibrosarcoma cells. HT-1080-NT fibrosarcoma viability, CellTiter-Glo ATP luminescence, 48 h. hit rate 1.6% among 360,000. AID 686970. Potency, µM (titrated, usually from 46.1 µM), actives largely listed as cytotoxic;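 note: NT is the 2HG producing partner of a matched IDH1 knockdown line; nearly all actives have a fitted effect of over 55% in size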
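Fibrosarcoma NT cells, 750 per well in 5% FBS RPMI, were exposed to compound for 48 hours. Viability: CellTiter-Glo luminescence.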
HT1080 IDH1KD tx – kills HT-1080 cells with IDH1 knockdown; HT-1080 IDH1 knockdown viability, ATP luminescence, 48 h; Potency, µM (doses to about 46.1 µM), most hits filed as cytotoxic; hit rate 2% among 360,000
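Cytotoxicity counter-line: IDH1KD HT-1080, 48 h, CellTiter-Glo. Curves classed by r2, magnitude and activity.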
MCF10A rerep – DNA re-replication induction in MCF 10a cells | MCF 10A DNA re-replication, Hoechst nuclear intensity, 48 h | Potency, µM (top dose mostly 46.1 µM), hits mostly activators | hit rate 2.9% among 350,000; note: nearly all actives have a fitted effect of over 50% in size
KB-V1 cytotox – kills drug-selected multidrug resistant KB-V1 cells. hit rate 3.4% among 400,000. Potency, µM (series often up to 46.1 µM), most hits filed as cytotoxic. KB-V1 MDR cells viability, CellTiter-Glo, 72 h. AID 1347076; note: nearly all actives have a fitted effect of over 60% in size
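Cytotoxicity via CellTiter-Glo luminescence after 72 h compound exposure at 37 degrees C. Cells: drug-selected KB-V1 line, DMEM phenol-red free plus 10% FBS. Compounds tested at multiple concentrations; normalized data fitted to concentration-effect curves.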
KB-3-1 tox – kills parental KB-3-1 adenocarcinoma cells; KB-3-1 viability, CellTiter-Glo ATP luminescence, 72 h; Potency, µM (highest dose often 46.1 µM), most hits filed as cytotoxic; hit rate 1.4% among 400,000; note: nearly all actives have a fitted effect of over 60% in size
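72 h, 37 °C compound treatment of KB-3-1 parental cells; CellTiter-Glo added, 10 min, luminescence read. Data corrected against DMSO-only plates and normalized before curve fitting.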
A number is an active result; [ ] = remark or other dose. Calls come from the whole dose curve; as a rule, active = well fitted curve in the direction sought with a large enough effect; inconclusive = small, poorly fitted or top-dose-only effect, or another doubt; inactive = no such curve, though single readings can be large; an effect the other way counts as inactive or inconclusive.

How did CC(=O)N1CC(=O)Nc2ccc(Cl)cc2C1c1ccc(F)cc1 (stereo unspecified) do in these assays?
SW480 rereplic: inactive; HT1080-NT tox: inactive; HT1080 IDH1KD tx: inactive; MCF10A rerep: inactive; KB-V1 cytotox: inconclusive; KB-3-1 tox: inactive

How did O=S1(=O)N(CCN2CC=C(c3c[nH]c4cc(F)ccc34)CC2)c2cccc3c2N1CCC3 do in these assays?
SW480 rereplic: inconclusive; HT1080-NT tox: 13µM; HT1080 IDH1KD tx: 16.4µM; MCF10A rerep: inconclusive; KB-V1 cytotox: inconclusive; KB-3-1 tox: inconclusive

What do the screens show for `CCOC(=O)c1ccc(NC(c2ccc(N(C)C)cc2)P(=O)(OC(C)C)OC(C)C)cc1` (stereo unspecified)?
SW480 rereplic: inconclusive; HT1080-NT tox: inactive; HT1080 IDH1KD tx: inactive; MCF10A rerep: inconclusive; KB-V1 cytotox: inactive; KB-3-1 tox: inactive

What do the screens show for `CCOC(=O)C1(CCCc2ccccc2)CCN(C2CCCC2)CC1`?
SW480 rereplic: 16.4µM; HT1080-NT tox: inactive; HT1080 IDH1KD tx: inactive; MCF10A rerep: inconclusive; KB-V1 cytotox: inactive; KB-3-1 tox: inconclusive

Results for CN1CCN(Cc2nc3ccccc3n2C)CC1 ?
SW480 rereplic: inactive; HT1080-NT tox: inactive; HT1080 IDH1KD tx: inactive; MCF10A rerep: inactive; KB-V1 cytotox: inactive; KB-3-1 tox: inactive

Results for COc1ccc(-c2nc(CN3C(=O)CN=C(c4ccccc4)c4ccccc43)c(C)o2)cc1 ?
KB-V1 cytotox: inconclusive; KB-3-1 tox: 14.6µM

Results for CC(C)Sc1nnc([C@@H](N)Cc2c[nH]c3ccccc23)o1 ?
SW480 rereplic: inactive; HT1080-NT tox: inactive; HT1080 IDH1KD tx: inactive; MCF10A rerep: inactive; KB-V1 cytotox: 18.4µM; KB-3-1 tox: inactive

Results for O=C(c1cc(C(=O)NCc2ccccc2)c(=O)n(Cc2ccccc2)c1)c1cc(Cl)ccc1O ?
SW480 rereplic: inactive; HT1080-NT tox: inactive; HT1080 IDH1KD tx: inactive; MCF10A rerep: inconclusive; KB-V1 cytotox: 18.4µM; KB-3-1 tox: inconclusive

How did NC(=O)CSc1nnc([C@@H](N)Cc2c[nH]c3ccccc23)o1 do in these assays?
SW480 rereplic: inactive; HT1080-NT tox: inactive; HT1080 IDH1KD tx: inactive; MCF10A rerep: inactive; KB-V1 cytotox: inactive; KB-3-1 tox: inactive

Results for CCOC(=O)C1(CCc2ccccc2)CCN(C2CCSCC2)CC1 ?
SW480 rereplic: inconclusive; HT1080-NT tox: inactive; HT1080 IDH1KD tx: inactive; MCF10A rerep: inactive; KB-V1 cytotox: inconclusive; KB-3-1 tox: inactive

What do the screens show for `COc1cccc(CN2CC=C(c3ccc(F)cc3)CC2)c1`?
SW480 rereplic: inactive[9.22 µM]; HT1080-NT tox: inactive; HT1080 IDH1KD tx: inactive; MCF10A rerep: inactive; KB-V1 cytotox: inactive; KB-3-1 tox: inactive

Results for Cn1c(NN=O)nc2ccccc21 ?
SW480 rereplic: inconclusive; HT1080-NT tox: inconclusive; HT1080 IDH1KD tx: 4.61µM; MCF10A rerep: inactive; KB-V1 cytotox: inactive; KB-3-1 tox: inconclusive

How did N#Cc1cc(NC(=O)c2ccc(Cl)cc2)ccc1Sc1ccccc1 do in these assays?
HT1080-NT tox: inconclusive; HT1080 IDH1KD tx: 20.6µM; KB-V1 cytotox: inactive; KB-3-1 tox: inconclusive

What do the screens show for `CCOC(=O)C1(CCc2ccccc2)CCN(Cc2ccc3c(c2)OCCO3)CC1`?
SW480 rereplic: inactive; HT1080-NT tox: 23.1µM; HT1080 IDH1KD tx: 16.4µM; MCF10A rerep: inactive; KB-V1 cytotox: inconclusive; KB-3-1 tox: inconclusive

Results for O=C(NCc1ccccc1)c1cccn(Cc2ccccc2)c1=O ?
SW480 rereplic: inactive; HT1080-NT tox: inactive; HT1080 IDH1KD tx: inactive; MCF10A rerep: inactive; KB-V1 cytotox: inactive; KB-3-1 tox: inactive

What do the screens show for `COC(=O)C1=C(c2cccc(OCc3ccccc3)c2)C[C@@H]2CC[C@H]1N2C(=O)NCc1ccc2[nH]ccc2c1`?
SW480 rereplic: inactive; HT1080-NT tox: inactive; HT1080 IDH1KD tx: inactive; MCF10A rerep: 5.17µM; KB-V1 cytotox: inactive; KB-3-1 tox: inconclusive

What do the screens show for `COC(=O)C1=C(c2ccc(OCc3ccccc3)cc2)C[C@@H]2CC[C@H]1N2C(=O)NCc1ccccc1OC`?
HT1080-NT tox: inactive; HT1080 IDH1KD tx: inactive; KB-V1 cytotox: inconclusive; KB-3-1 tox: 20.6µM
